# Out of some 330,000 compounds screened, about 2,800 (0.85%) were called active.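 Rule for the calls: active = mean inhibition across replicates of 60% or more, whatever share of single replicates reaches that level; inconclusive = some that reach 60%, reason not given; inactive = mean inhibition across replicates below 60%.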 The full list was thinned out, with actives kept by preference.
# Test: MITF transcriptional activity suppression – cell-based, SK-MEL-5, single point, luciferase, primary screen (AID 488899)
# Details: SK-MEL-5 TRPM1 promoter luciferase, 24 h; at 12.5 µM; hits give high values
row,SMILES,inhibition
1,O=C(Nc1ccc(Br)cn1)C1CCN(S(=O)(=O)c2cccs2)CC1,20.1% (inactive)
2,COc1ccc2ccccc2c1/C=N/NC(=O)c1cc(C)[nH]n1,-14.1% (inactive)
3,Cc1ccc(C)c(S(=O)(=O)N(C)c2ccc(OC(=O)C3CCN(C(=O)c4ccc(F)cc4)CC3)cc2)c1,-0.817% (inactive)
4,CCOc1cc(/C=C(/C#N)c2ccc(Cl)cc2)cc(Cl)c1OCC(=O)O,98.2% (active)
5,CCCSC(=S)NC1CCS(=O)(=O)C1 (stereo unspecified),17% (inactive)
6,CCC1CCCCN1C(=S)Nc1ccc(SC(F)F)cc1 (stereo unspecified),-3.13% (inactive)
7,N/C(=N\S(=O)(=O)c1ccc(Cl)cc1)N1CCOCC1,1.47% (inactive)
8,COc1ccc(C(=O)NC2CC(C)(C)NC(C)(C)C2)cc1OC,1.95% (inactive)
9,CN(C)CCCN(C(=O)c1ccc(S(=O)(=O)N2CCCCCC2)cc1)c1nc2ccc(Br)cc2s1,92.8% (active)
10,COc1ccc(C(=O)NC(Cc2ccc(OC(=O)c3ccc(OC)cc3)cc2)C(=O)O)cc1 (stereo unspecified),3.82% (inactive)
11,CCOC(=O)/C(=C\c1ccc([N+](=O)[O-])cc1)C(=O)c1cc(C(C)=O)c(Nc2ccccc2)s1,100% (active)
12,Cc1ccc(NC(=O)/C(=C/c2ccc([N+](=O)[O-])cc2)NC(=O)c2ccccc2)cc1,8.59% (inactive)
13,C#CCOCCOCCOCCNc1nc(N2CCN(C(=O)CCCCCCCCCCNC(=O)Cn3cc(CCCCCN)nn3)CC2)nc(N2CCN(C(=O)CCCCCCCCCCNC(=O)[C@H](CO)n3cc(CCCSC)nn3)CC2)n1,23.1% (inactive)
14,COC(=O)C1=C(NC(=O)C(C)(C)C)CCS1,-3.02% (inactive)
15,CCOc1ncccc1C(=O)OCC(=O)c1c[nH]c2ccccc12,1.75% (inactive)
16,Cc1ccc(/C=C2/SC(=S)N(CCC(=O)NCCCN3CCOCC3)C2=O)cc1,-20.1% (inactive)
17,Nc1nc(SCC(=O)N2CCN(S(=O)(=O)c3ccc(Cl)cc3)CC2)n[nH]1,-2.96% (inactive)
18,Cc1nn(Cc2ccc(Cl)cc2)c(Cl)c1/C=N/NC(=O)c1cccnc1,18.6% (inactive)
19,COc1cc(OC)cc(C(=O)N[C@H](C(=O)Nc2nc3ccccc3[nH]2)C(C)C)c1,71% (active)
20,CCc1ccc(CNC(=O)C2CCN(c3nnc(C)c4c(C)n(-c5ccc(C)cc5)nc34)CC2)cc1,96.1% (active)
21,N#CCSc1nc(-c2ccccc2)nc2ccc(F)cc12,6.09% (inactive)
22,Cc1cccc(NC(=O)c2nc(S(=O)(=O)Cc3ccccc3)ncc2Cl)c1,70.8% (active)
23,Cc1cc2oc(=O)cc(CN3CCN(Cc4ccccc4)CC3)c2cc1C,-7.61% (inactive)
24,CC[C@]1(O)C[C@@H]2CN(CCc3c([nH]c4ccccc34)[C@@](C(=O)OC)(c3cc4c(cc3OC)N(C)[C@H]3[C@@](O)(C(=O)OC)[C@H](OC(C)=O)[C@]5(CC)C=CCN6CC[C@]43[C@@H]65)C2)C1,62.2% (active)
25,COc1ccc(-c2cc(C(=O)NC(Cc3c[nH]c4ccccc34)C(=O)O)c(C)o2)cc1OC (stereo unspecified),9.33% (inactive)
26,O=C(N/N=C\c1ccc(Br)cc1)c1ccc(Cn2cccn2)o1,-24.2% (inactive)
